Results published in PubChem BioAssay (NCATS).
Several values for one entry are separate records, joined by “and”; a condition that tells them apart may be missing. Identical values can stand only once. Inconclusive results are not listed. Where a call stands in place of a potency, no number is given. Some compounds were tested as several samples or in several runs, with calls that do not always agree. Unmarked numbers belong to inactive results. Activity calls are given as the source filed them. The call rests on the fitted dose curve; in most records, active means well fitted curve in the direction sought with a large enough effect; inconclusive means small, poorly fitted or top-dose-only effect, or another doubt; inactive means no such curve, though single readings can be large; an effect the other way counts as inactive or inconclusive.

Tests used:
[1] = molecular target: Cytochrome P450 3A7 (Homo sapiens) (UniProt P24462); experiment: Cytochrome P450 family 3 subfamily A member 7 (CYP3A7) small molecule antagonists: luciferase biochemical qHTS assay (AID 1963596); further: nearly all actives have a fitted effect of over 40% in size
Cytochrome P450 3A7 (Homo sapiens), sequence (P24462 whole entry, looked up): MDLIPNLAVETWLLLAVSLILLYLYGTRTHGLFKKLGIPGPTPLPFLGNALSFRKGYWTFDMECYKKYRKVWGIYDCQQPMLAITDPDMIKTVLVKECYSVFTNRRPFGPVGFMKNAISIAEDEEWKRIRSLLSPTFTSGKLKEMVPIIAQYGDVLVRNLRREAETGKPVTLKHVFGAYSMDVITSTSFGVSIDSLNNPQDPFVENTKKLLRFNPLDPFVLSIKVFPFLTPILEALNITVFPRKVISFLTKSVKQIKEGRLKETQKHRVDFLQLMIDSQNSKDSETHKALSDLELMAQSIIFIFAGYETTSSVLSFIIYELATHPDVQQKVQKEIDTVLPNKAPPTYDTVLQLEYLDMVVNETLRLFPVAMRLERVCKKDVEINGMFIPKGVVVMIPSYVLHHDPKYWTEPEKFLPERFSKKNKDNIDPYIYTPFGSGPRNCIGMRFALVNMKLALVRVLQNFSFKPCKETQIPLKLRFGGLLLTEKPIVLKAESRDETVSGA
Outline: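 Luminescence from luciferin released by CYP3A7 from a proluciferin substrate, read 20 min after detection reagent. Compound and enzyme-substrate mix sat 10 min before NADPH regeneration solution; reaction ran 1 h at room temperature.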

[2] = Viability qHTS for spleen associated tyrosine kinase inhibitor (SYKi) naive MV4-11 cells (AID 1963823); further: nearly all actives have a fitted effect of over 40% in size; further: potency means the concentration at half of the fitted maximal effect
Outline: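 Seeding of 500 SYKi-naive MV4-11 cells per well onto pre-dispensed compounds preceded a 72 hr incubation at 37 C. Luminescent CellTiter-Glo signal, read after 10 min at room temperature, reflected viable cells.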

[3] = Viability qHTS for spleen associated tyrosine kinase inhibitor (SYKi) drug resistant MV4-11 cells (AID 1963824); further: nearly all actives have a fitted effect of over 35% in size; further: potency means the concentration at half of the fitted maximal effect
Outline: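 SYK-inhibitor-resistant MV4-11 AML cells were seeded at 500 per well onto compound and cultured 72 hours (37 °C, 5% CO2). CellTiter-Glo was then added, and after 10 min at room temperature, luminescence gave viability.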

[4] = Cellular viability qHTS for adrenocortical cancer (ACC) cell line SW-13 (AID 1963989); conditions: SW-13 ACC cells viability, CellTiter-Glo, 48 h; activity (max response): active compounds read low;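 further: cells grown in serum-free medium with ITS supplement; nearly all actives have a fitted effect of over 65% in size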
Outline: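 Luminescent ATP read-out (CellTiter-Glo, 20 min at room temperature) measured metabolically competent SW-13 cells after 48 h compound treatment. Final concentrations spanned up to 46 uM; bortezomib served as positive control.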

[5] = Cellular viability qHTS for adrenocortical cancer (ACC) cell line NCI-H295R (AID 1963990); further: nearly all actives have a fitted effect of over 60% in size
Outline: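 IC50 and maximal efficacy derive from four-parameter logistic modelling of titration curves, with reads scaled between DMSO-only wells (0%) and doxorubicin hydrochloride (100% inhibition). Compounds spanned up to 46 uM over 48 h.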

[6] = Quantitative highthroughput screen to assess conditional lethalithy of NOMO1 cells grown in RPMI1640 with untreated serum (RPMI+s) (AID 1963876); further: nearly all actives have a fitted effect of over 35% in size; further: potency means the concentration at half of the fitted maximal effect
Outline: (§1)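 Each medium arm—HPLM with 10% dialyzed FBS, or RPMI1640 with 5 mM glucose and 10% untreated or dialyzed FBS—was screened against an 11-point, 3-fold compound titration for 48 h at 37 °C, with CellTiter-Glo luminescence as endpoint.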

[7] = Quantitative highthroughput screen to assess conditional lethalithy of NOMO1 cells grown in RPMI1640 with dialyzed fetal bovine serum (RPMI+ds) (AID 1963877); further: nearly all actives have a fitted effect of over 30% in size; further: potency means the concentration at half of the fitted maximal effect; on Viability: series mostly up to about 46 µM
Outline: as §1

[8] = Quantitative highthroughput screen to assess conditional lethalithy of NOMO1 cells grown in Human Plasma-Like Medium with dialyzed fetal bovine serum (HPLM+ds) (AID 1963878); further: nearly all actives have a fitted effect of over 35% in size; further: potency means the concentration at half of the fitted maximal effect
Outline: as §1

[9] = Quantitative highthroughput screen to assess conditional lethalithy of P12 Ichikawa cells grown in Human Plasma-Like Medium with dialyzed fetal bovine serum (HPLM+ds) (AID 1963879); conditions: Potency: viability; further: series mostly up to about 46 µM; nearly all actives have a fitted effect of over 35% in size
Outline: as §1

[10] = Quantitative highthroughput screen to assess conditional lethalithy of P12 Ichikawa cells grown in RPMI1640 with dialyzed fetal bovine serum (RPMI+ds) (AID 1963880); conditions: Potency: P12-Ichikawa viability; further: nearly all actives have a fitted effect of over 35% in size
Outline: as §1

[11] = Quantitative highthroughput screen to assess conditional lethalithy of P12 Ichikawa cells grown in RPMI1640 with untreated serum (RPMI+s) (AID 1963881); conditions: Potency: viability
Outline: as §1

[12] = Quantitative highthroughput screen to assess conditional lethalithy of SEM cells grown in Human Plasma-Like Medium with dialyzed fetal bovine serum (HPLM+ds) (AID 1963882)
Outline: as §1

[13] = Quantitative highthroughput screen to assess conditional lethalithy of SEM cells grown in RPMI1640 with unreated serum (RPMI+s) (AID 1963883); further: nearly all actives have a fitted effect of over 35% in size
Outline: as §1

[14] = Quantitative highthroughput screen to assess conditional lethalithy of SEM cells grown in RPMI1640 with dialyzed fetal bovine serum (RPMI+ds) (AID 1963884)
Outline: as §1

Row | SMILES | Potency [1] | Potency [2] | Potency [3] | viability, % of control [3] | activity (max response) [4] | Potency [5] | Potency [6] | Potency [7] | Potency [8] | Potency [9] | Potency [10] | Potency [11] | Potency [12] | Potency [13] | Potency [14]
1 | C[C@@H]1CN(c2c(F)c(F)c3c(=O)c(C(=O)O)cn(C4CC4)c3c2F)C[C@H](C)N1 | inactive | inactive | 4.61 µM (active) | 79.8% [at 9.25 µM] | 12.9% | inactive |  |  |  |  |  |  |  |  | 
2 | CN(C)CC(=O)N1CCC(c2ccc(NC(=O)c3ncc(C#N)[nH]3)c(C3=CCCCC3)c2)CC1 | inactive | 73.1 nM (active) and 74.2 nM (active) | 41.1 nM (active) and 148 nM (active) |  |  |  | inactive | inactive | inactive | inactive | inactive | inactive |  |  | 
3 | CCN1C[C@H](C)n2c(c(O)c3c(=O)n(Cc4ccc(F)c(Cl)c4)nc(C(=O)NC)c32)C1=O | inactive | inactive | inactive |  |  |  | 23.5 µM (active) | 16.6 µM (active) | 16.6 µM (active) | inactive | inactive | inactive | inactive | inactive | inactive
4 | N#Cc1ccc(C(c2ccc(C#N)cc2)n2cncn2)cc1 | inactive | inactive | inactive |  | 2.79% | inactive | inactive | inactive | inactive | inactive | inactive | inactive | inactive |  | inactive
5 | O=NN(CCCl)C(=O)NC1CCCCC1 | inactive | inactive | inactive |  | 15.5% and -13.1% | inactive | inactive | inactive | inactive | inactive | inactive | inactive | inactive | inactive | 
6 | Cc1nnc(C(=O)NC(C)(C)c2nc(C(=O)NCc3ccc(F)cc3)c(O)c(=O)n2C)o1 | inactive | inactive | inactive |  | 8% and 11.5% | inactive | inactive | inactive | inactive | inactive | inactive | inactive | inactive | inactive | inactive
7 | CCOC(=O)C(C)(C)Oc1ccc(Cl)cc1 | inactive | inactive | inactive |  | 0.705% and -17.8% | inactive | inactive | inactive | inactive | inactive | inactive | inactive |  | inactive | inactive
8 | C1Cc2[nH]nc(-c3nn[nH]n3)c2C1 | inactive | inactive | inactive |  | 1.5% | inactive | inactive | inactive | inactive | inactive | inactive | inactive | inactive | inactive | inactive
